Reference: PubChem BioAssay AID1259398 (Fisher Drug Discovery Resource Center, 2018)
Where “and” joins values, the source holds several entries; their conditions need not be identical. Equal values may be shown once. Hit rate of the full screen: of about 290,000 compounds, about 230 (0.079%) were called active. Rule as the data show it: active = inhibition above about 40%; inactive = the rest. The entries come from a sample that favours actives as a whole. More than one record can exist for a structure, and the calls need not agree.

What follows are molecules tested against Cyclic GMP-AMP synthase (Homo sapiens) (UniProt Q8N884) (assay: Biochemical Kinase-Glo luminescence primary assay, human cyclic GMP-AMP synthase inhibition (AID 1259398;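 also: 0% = vehicle reaction and 100% = reaction without DNA for no activity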)). Conditions: recombinant h-cGAS, ATP depletion, at 12.5 µM, stronger effect = higher value.
Cyclic GMP-AMP synthase (Homo sapiens), sequence (Q8N884 whole entry, looked up): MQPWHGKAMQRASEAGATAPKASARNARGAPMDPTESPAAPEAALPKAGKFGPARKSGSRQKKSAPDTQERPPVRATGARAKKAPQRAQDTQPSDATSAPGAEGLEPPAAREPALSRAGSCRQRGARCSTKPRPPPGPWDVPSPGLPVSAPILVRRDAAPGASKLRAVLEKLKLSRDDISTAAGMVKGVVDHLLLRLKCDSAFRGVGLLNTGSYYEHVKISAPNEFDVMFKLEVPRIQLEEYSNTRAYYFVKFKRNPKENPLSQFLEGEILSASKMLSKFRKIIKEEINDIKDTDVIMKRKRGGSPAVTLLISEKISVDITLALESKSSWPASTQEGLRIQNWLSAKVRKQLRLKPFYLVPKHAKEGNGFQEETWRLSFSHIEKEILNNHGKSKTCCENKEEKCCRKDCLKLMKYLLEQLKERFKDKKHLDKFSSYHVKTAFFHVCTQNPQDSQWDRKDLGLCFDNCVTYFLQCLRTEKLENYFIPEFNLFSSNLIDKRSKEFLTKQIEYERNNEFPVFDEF

Row | SMILES | inhibition
1 | CCOC(=O)c1[nH]c(C)c(C(=O)C(C)N(CCOC)C(=O)Nc2c(C)cccc2C)c1C (centres undefined) | -3.12% (inactive)
2 | CCOC(=O)c1sc(NC(=O)CCCl)c(C(=O)OCC)c1C | -5.41% (inactive)
3 | N#CC1C(=N)SC(=N)C(C#N)C1c1ccco1 (centres undefined) | 53.9% (active)
4 | CC(C)(CNC(=O)c1cc2cccc(F)c2o1)C1CCCCO1 (centres undefined) | -5.71% (inactive)
5 | O=C(Cc1csc(SCC(=O)c2ccccc2)n1)NCCC1=CCCCC1 | 7.3% (inactive)
6 | COc1cccc(CN2CCC(C(=O)NC(c3cccc(OC)c3)c3ccccn3)CC2)c1 (centres undefined) | -3.62% (inactive)
7 | CC(=O)CC1C(CC(=O)O)C1(C)C (centres undefined) | -5.25% (inactive)
8 | O=C(O)CSc1nnc(CCc2ccccc2)n1-c1cccnc1 | -3.94% (inactive)
9 | N#CC1C(=N)SC(=N)C(C#N)C1c1ccnc2ccccc12 (centres undefined) | -1.27% (inactive)
10 | Nc1cc(-c2cccc(Cl)c2)nn1-c1ccc(C(=O)N2CCOCC2)cc1 | -3.59% (inactive)
11 | O=C(CCSCc1ccccn1)NCc1ccc(Br)s1 | -8.25% (inactive)
12 | CCn1ncc(C(=O)N2CC[C@@H]3CN(S(C)(=O)=O)[C@@H]3C2)c1C | -7.55% (inactive)
13 | CCC1CSC(=Nc2ccc(Cl)cc2)N1C(=O)c1ccc(C)nc1 (centres undefined) | -0.466% (inactive)
14 | O=C(Nc1ccc(F)cc1)c1csc(CSc2nnc(Cc3ccccc3)n2-c2cccc(Cl)c2)n1 | 5.96% (inactive)
15 | CC1CCc2c(sc(NC(=O)c3cccs3)c2C(=O)Nc2ccc(Cl)cc2)C1 (centres undefined) | -14.3% (inactive)
16 | Cc1ccc(S(=O)(=O)NCc2ccc3c(c2)OCO3)c(C)c1C | -9.87% (inactive)
17 | Cn1cnnc1Sc1ccc(Cl)cc1NC(=O)C1CCCCC1 | -8.95% (inactive)
18 | CC1(C(=O)NCc2cccs2)CCN1Cc1ccc2c(c1)OCCO2 (centres undefined) | -11% (inactive)
19 | CC(=O)N(c1ccccc1)C1C=C(Nc2ccccc2)C(=O)C1 (centres undefined) | -10.4% (inactive)
20 | CC(=O)N1CCN(C(=O)COC(=O)c2ccc3ccccc3c2O)CC1 | -3.7% (inactive)
21 | Cc1ccc(-c2cc(C(=O)O)[nH]n2)c(C)c1 | -5.69% (inactive)
22 | CC[N+](C)(CC)CCC[n+]1c(-c2ccccc2)c2cc(N)ccc2c2ccc(N)cc21 | 57.3% (active)

Row | SMILES | inhibition
23 | CCOC(=NCc1ccccc1)NC(=O)c1cccc(C(F)(F)F)c1 | -4.46% (inactive)
24 | Cc1c(C(=O)N2CCc3[nH]nc(-c4ccccc4)c3C2)[nH]c2c(F)cccc12 | -6.74% (inactive)
25 | CCOc1cc(Br)cc(/C=N\Nc2nc(N3CCCCC3)nc(N3CCCCC3)n2)c1O | -5.11% (inactive)
26 | COc1cccc(-c2nn(Cc3ccccc3)c(=O)c3nc(C)sc23)c1 | -0.0493% (inactive)
27 | Oc1c(Cl)cc(Cl)c(Cl)c1Cc1c(O)c(Cl)cc(Cl)c1Cl | 84.9% (active) and 0.133% (inactive)
28 | CS(=O)(=O)c1ccc(-c2ccc(NS(=O)(=O)c3cccs3)cc2)nn1 | -9.35% (inactive)
29 | CCc1cnc2c(c1SCc1cccc(C(F)(F)F)c1)c(=O)n(C)c(=O)n2C | -9.29% (inactive)
30 | c1ccc(Cc2nn3c(Cn4cnc5ccccc54)nnc3s2)cc1 | -1.85% (inactive)
31 | CN(CCCOc1ccccc1Cl)C(=O)C1(N)CC1 | -6.84% (inactive)
32 | COc1ccccc1OC1CN(Cc2cc(C)[nH]n2)C1 | -4.73% (inactive)
33 | Cn1c(=O)[nH]c(=O)c2c1nc(N1CCN(Cc3ccccc3)CC1)n2Cc1cccc(Cl)c1 | -7.67% (inactive)
34 | COc1ccc(NS(=O)(=O)c2cc(C(=O)Nc3ccc(C)cc3)ccc2C)cc1 | -2.65% (inactive)
35 | CCN1CCN(c2ccccc2NS(=O)(=O)c2cc(Br)ccc2OC)CC1 | -2.43% (inactive)
36 | CC(=O)CC1(O)C(=O)Nc2ccc(I)cc21 (centres undefined) | 2.23% (inactive)
37 | COc1cc(=O)n(-c2ccccc2C)nc1C(=O)NC(c1ccccc1)c1ccccc1 | -0.757% (inactive)
38 | CCCc1nnc2sc(Cc3csc(C)n3)nn12 | -7.66% (inactive)
39 | O=C(CSc1nc(=O)n(CCCN2CCOCC2)c2c1CCC2)N1CCc2ccccc21 | -6% (inactive)
40 | O=C(NC1CCC1)c1ccc(-c2cc(-c3cccc(C(F)(F)F)c3)n[nH]2)cc1 | -8.56% (inactive)
41 | Cc1noc(C)c1S(=O)(=O)N1CCCC1c1ccccn1 (centres undefined) | -4.73% (inactive)
42 | O=C(CCC1CCN(C(=O)c2cccc(-n3cccn3)c2)CC1)Nc1ccccc1 | -9.6% (inactive)
43 | COc1ccc(-c2nc3ccccc3c(=O)n2Cc2ccc(F)cc2)c(OC)c1OC | -5.68% (inactive)
44 | CC(CN1CCOCC1)NC(=O)N1CCCc2cc(F)c(F)cc21 (centres undefined) | -4.63% (inactive)
